Results reported in PubChem BioAssay (NCI).
This is part of a sample that, as a whole, favours compounds with a hit. Of some 79,000 tested, about 15% had one in any assay. A number with no mark means an inactive call. Activity calls are given as the source filed them. Cut-off read from the data, not from the text of the source: active = growth inhibition above about 70%; inactive = the rest.

Assays:
[1] = NCI Yeast Anticancer Drug Screen. Data for the rad52 strain (AID 147);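 note: 0% = growth of vehicle-treated control cultures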; conditions: S. cerevisiae rad52 mutant growth inhibition, hits give high values
Method in brief: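 Yeast strain carrying a DNA damage repair alteration was exposed to test compounds. Growth inhibition was measured relative to vehicle-treated controls.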

[2] = NCI Yeast Anticancer Drug Screen. Data for the wt1 strain (AID 149);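 note: 0% = growth of vehicle-treated wt1 cultures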; conditions: S. cerevisiae wt1 strain (SPY 50644) growth inhibition, hits give high values
Method in brief: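 Vehicle-normalised growth inhibition; strain wt1; compound exposure.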

[3] = NCI Yeast Anticancer Drug Screen. Data for the mgt1 strain (AID 153); conditions: S. cerevisiae mgt1 mutant growth inhibition, hits give high values
Method in brief: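 Yeast mgt1 strain (DNA repair/cell-cycle alteration panel) exposed to compounds; growth inhibition measured relative to vehicle-treated controls.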

[4] = NCI Yeast Anticancer Drug Screen. Data for the rad50 strain (AID 155);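 note: 0% = growth of vehicle-only cultures of the same strain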; conditions: S. cerevisiae rad50 strain growth inhibition, hits give high values
Method in brief: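 A DNA repair-deficient yeast mutant serves as the test organism; compound-induced growth inhibition is calculated against vehicle-treated cells.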

[5] = NCI Yeast Anticancer Drug Screen. Data for the mec2-1 strain (AID 157); conditions: S. cerevisiae mec2-1 strain, hits give high values
Method in brief: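 mec2-1 yeast strain, carrying an alteration in DNA damage repair or cell cycle control, was exposed to compounds; growth inhibition was measured relative to vehicle-treated controls.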

[6] = NCI Yeast Anticancer Drug Screen. Data for the rad14 strain (AID 159);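 note: 0% = growth of vehicle-treated control cultures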; conditions: S. cerevisiae rad14 strain growth inhibition, hits give high values
Method in brief: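 Vehicle-treated cultures served as the baseline for growth inhibition of a DNA repair-mutant yeast strain exposed to each compound.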

[7] = NCI Yeast Anticancer Drug Screen. Data for the sgs1 mgt1 strain (AID 161);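 note: 0% = growth of cultures given vehicle only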; conditions: S. cerevisiae sgs1 mgt1 strain, hits give high values
Method in brief: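 This yeast growth screen uses a strain with defined DNA-repair lesions; compound-treated growth is compared with vehicle-treated growth.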

[8] = NCI Yeast Anticancer Drug Screen. Data for the CLN2oe strain (AID 163);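 note: 0% = growth of vehicle-only control cultures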; conditions: S. cerevisiae CLN2oe strain, hits give high values
Method in brief: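 Yeast cells carrying a defined cell-cycle control alteration were exposed to test compounds. Growth inhibition was scored against vehicle-treated control cultures.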

[9] = NCI Yeast Anticancer Drug Screen. Data for the cln2 rad14 strain (AID 165);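 note: 0% = growth equal to vehicle treated cultures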; conditions: S. cerevisiae cln2 rad14 strain, hits give high values
Method in brief: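 Yeast carrying cln2 and rad14 alterations (cell cycle control and DNA damage repair) were exposed to compounds. Growth inhibition was measured against vehicle-treated controls.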

[10] = NCI Yeast Anticancer Drug Screen. Data for the bub3 strain (AID 167); conditions: S. cerevisiae bub3 mutant strain, hits give high values
Method in brief: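 Inhibition values come from growth of compound-treated mutant yeast normalised to vehicle-treated controls.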

[11] = NCI Yeast Anticancer Drug Screen. Data for the wt2 strain (AID 169);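 note: 0% = growth of vehicle-treated yeast cultures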; conditions: S. cerevisiae wt2 strain growth inhibition, hits give high values
Method in brief: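 Yeast cells were exposed to test compounds, and growth inhibition was measured relative to vehicle-treated controls.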

[12] = NCI Yeast Anticancer Drug Screen. Data for the mlh1 strain (AID 171);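 note: 0% = growth of vehicle-treated control cultures of the same strain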; conditions: S. cerevisiae mlh1 strain growth inhibition, hits give high values
Method in brief: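 Yeast carrying a defined genetic alteration in DNA damage repair or cell cycle control were exposed to test compounds. Growth inhibition was measured relative to vehicle-treated controls.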

[13] = NCI Yeast Anticancer Drug Screen. Data for the sgs1 strain (AID 173);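 note: 0% = growth of vehicle-only control cultures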; conditions: S. cerevisiae sgs1 mutant, hits give high values
Method in brief: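 Yeast mutant strains carrying defined defects in DNA damage repair or cell cycle control were exposed to test compounds. Growth inhibition was scored against vehicle-treated controls.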

[14] = NCI Yeast Anticancer Drug Screen. Data for the mlh1 rad18 strain (AID 175); conditions: S. cerevisiae mlh1 rad18 strain growth inhibition, hits give high values
Method in brief: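 Growth inhibition of the yeast strain was measured after compound exposure and expressed relative to vehicle-treated controls. The strain carries defined defects in DNA damage repair.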

[15] = NCI Yeast Anticancer Drug Screen. Data for the rad18 strain (AID 177); conditions: S. cerevisiae rad18 mutant growth inhibition, hits give high values
Method in brief: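 Yeast carrying a defined DNA damage repair alteration were exposed to compounds. Growth inhibition was expressed relative to vehicle-treated controls.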

[16] = at 5.0 µM (retest, dose inferred, filed as 0.5)
[17] = at 50.0 µM (retest, dose inferred, filed as 5.0)

In the case of `O=C(Cc1ccccc1)NN1C(=O)C(Cl)C1c1cc(Br)cc(Br)c1O` (stereo unspecified), the growth inhibition ([1]; at 1.2 µM) is reported as 4%, the growth inhibition ([1]; at 3.7 µM) is reported as 33% and the growth inhibition ([1]; at 11.0 µM) is reported as 92% (active). For the same compound, the growth inhibition ([1]; at 33.0 µM) was 93% (active), the growth inhibition ([1]; at 100.0 µM) was 88% (active) and the growth inhibition ([2]; at 1.2 µM) was -9%. For the same compound, the growth inhibition ([2]; at 3.7 µM) was -5%, the growth inhibition ([2]; at 11.0 µM) was 73% (active) and the growth inhibition ([2]; at 33.0 µM) was 94% (active). For the same compound, the growth inhibition ([2]; at 100.0 µM) was 89% (active), the growth inhibition ([3]; at 1.2 µM) was -5% and the growth inhibition ([3]; at 3.7 µM) was 14%. For the same compound, the growth inhibition ([3]; at 11.0 µM) was 94% (active), the growth inhibition ([3]; at 33.0 µM) was 95% (active) and the growth inhibition ([3]; at 100.0 µM) was 91% (active). For the same compound, the growth inhibition ([4]; at 1.2 µM) was 2%, the growth inhibition ([4]; at 3.7 µM) was 20% and the growth inhibition [4, 16] was 13%. For the same compound, the growth inhibition ([4]; at 11.0 µM) was 81% (active), the growth inhibition ([4]; at 33.0 µM) was 91% (active) and the growth inhibition [4, 17] was 94% (active). The growth inhibition ([4]; at 50.0 µM) was 97% (active), the growth inhibition ([4]; at 100.0 µM) was 84% (active) and the growth inhibition ([5]; at 1.2 µM) was -3%. The growth inhibition ([5]; at 3.7 µM) was 19%, the growth inhibition [5, 16] was 56% and the growth inhibition ([5]; at 11.0 µM) was 95% (active). The growth inhibition ([5]; at 33.0 µM) was 95% (active), the growth inhibition [5, 17] was 94% (active) and the growth inhibition ([5]; at 50.0 µM) was 97.3% (active). For the same compound, the growth inhibition ([5]; at 100.0 µM) was 92% (active), the growth inhibition ([6]; at 1.2 µM) was -3% and the growth inhibition ([6]; at 3.7 µM) was -3%. The growth inhibition ([6]; at 11.0 µM) was 85% (active), the growth inhibition ([6]; at 33.0 µM) was 93% (active) and the growth inhibition ([6]; at 100.0 µM) was 92% (active). For the same compound, the growth inhibition [7, 16] was 61%, the growth inhibition [7, 17] was 96% (active) and the growth inhibition ([7]; at 50.0 µM) was 98% (active). For the same compound, the growth inhibition ([8]; at 1.2 µM) was -6%, the growth inhibition ([8]; at 3.7 µM) was 18% and the growth inhibition ([8]; at 11.0 µM) was 95% (active). For the same compound, the growth inhibition ([8]; at 33.0 µM) was 94% (active), the growth inhibition ([8]; at 100.0 µM) was 86% (active) and the growth inhibition [9, 16] was 46%. For the same compound, the growth inhibition [9, 17] was 93% (active), the growth inhibition ([9]; at 50.0 µM) was 95.2% (active) and the growth inhibition ([10]; at 1.2 µM) was -8%. The growth inhibition ([10]; at 3.7 µM) was 12%, the growth inhibition [10, 16] was 98% (active) and the growth inhibition ([10]; at 11.0 µM) was 94% (active). The growth inhibition ([10]; at 33.0 µM) was 96% (active), the growth inhibition [10, 17] was 96% (active) and the growth inhibition ([10]; at 50.0 µM) was 97% (active). For the same compound, the growth inhibition ([10]; at 100.0 µM) was 87% (active), the growth inhibition ([11]; at 1.2 µM) was -5% and the growth inhibition ([11]; at 3.7 µM) was 10%. The growth inhibition ([11]; at 11.0 µM) was 88% (active), the growth inhibition ([11]; at 33.0 µM) was 94% (active) and the growth inhibition ([11]; at 100.0 µM) was 90% (active). For the same compound, the growth inhibition ([12]; at 1.2 µM) was -3%, the growth inhibition ([12]; at 3.7 µM) was 8% and the growth inhibition ([12]; at 11.0 µM) was 90% (active). The growth inhibition ([12]; at 33.0 µM) was 95% (active), the growth inhibition ([12]; at 100.0 µM) was 92% (active) and the growth inhibition ([13]; at 1.2 µM) was 4%. For the same compound, the growth inhibition ([13]; at 3.7 µM) was 30%, the growth inhibition ([13]; at 11.0 µM) was 92% (active) and the growth inhibition ([13]; at 33.0 µM) was 93% (active). For the same compound, the growth inhibition ([13]; at 100.0 µM) was 88% (active), the growth inhibition [14, 16] was 47% and the growth inhibition [14, 17] was 94% (active). The growth inhibition ([14]; at 50.0 µM) was 97.2% (active).

For `O=C(NCCCCN(CCCNC(=O)C(F)(F)F)Cc1ccccc1)C(F)(F)F`, the growth inhibition ([1]; at 1.2 µM) was 30%, the growth inhibition ([1]; at 3.7 µM) was 36% and the growth inhibition ([1]; at 11.0 µM) was 31%. For the same compound, the growth inhibition ([1]; at 33.0 µM) was 33%, the growth inhibition ([1]; at 100.0 µM) was 35% and the growth inhibition ([2]; at 1.2 µM) was 5%. The growth inhibition ([2]; at 3.7 µM) was 9%, the growth inhibition ([2]; at 11.0 µM) was 4% and the growth inhibition ([2]; at 33.0 µM) was 6%. The growth inhibition ([2]; at 100.0 µM) was -10%, the growth inhibition ([3]; at 1.2 µM) was 22% and the growth inhibition ([3]; at 3.7 µM) was 33%. It also gave a growth inhibition ([3]; at 11.0 µM) of 32%, a growth inhibition ([3]; at 33.0 µM) of 26% and a growth inhibition ([3]; at 100.0 µM) of 7%. For the same compound, the growth inhibition ([4]; at 1.2 µM) was 32%, the growth inhibition ([4]; at 3.7 µM) was 33% and the growth inhibition [4, 16] was 39%. For the same compound, the growth inhibition ([4]; at 11.0 µM) was 40%, the growth inhibition ([4]; at 33.0 µM) was 33% and the growth inhibition [4, 17] was 90% (active). It also gave a growth inhibition ([4]; at 50.0 µM) of -5.5%, a growth inhibition ([4]; at 100.0 µM) of 27% and a growth inhibition ([5]; at 1.2 µM) of 14%. The growth inhibition ([5]; at 3.7 µM) was 11%, the growth inhibition [5, 16] was 14% and the growth inhibition ([5]; at 11.0 µM) was 14%. The growth inhibition ([5]; at 33.0 µM) was 0%, the growth inhibition [5, 17] was 75% (active) and the growth inhibition ([5]; at 50.0 µM) was -9.05%. The growth inhibition ([5]; at 100.0 µM) was -13%, the growth inhibition ([6]; at 1.2 µM) was 16% and the growth inhibition ([6]; at 3.7 µM) was 16%. The growth inhibition ([6]; at 11.0 µM) was 15%, the growth inhibition ([6]; at 33.0 µM) was 11% and the growth inhibition ([6]; at 100.0 µM) was -10%. It also gave a growth inhibition [7, 16] of -19%, a growth inhibition [7, 17] of -11% and a growth inhibition ([7]; at 50.0 µM) of -5.75%. It also gave a growth inhibition ([8]; at 1.2 µM) of 13%, a growth inhibition ([8]; at 3.7 µM) of 3% and a growth inhibition ([8]; at 11.0 µM) of 6%. It also gave a growth inhibition ([8]; at 33.0 µM) of 12%, a growth inhibition ([8]; at 100.0 µM) of -3% and a growth inhibition [9, 16] of 14%. The growth inhibition [9, 17] was 8%, the growth inhibition ([9]; at 50.0 µM) was 26.9% and the growth inhibition ([10]; at 1.2 µM) was 11%. The growth inhibition ([10]; at 3.7 µM) was 0%, the growth inhibition [10, 16] was 7% and the growth inhibition ([10]; at 11.0 µM) was 0%. For the same compound, the growth inhibition ([10]; at 33.0 µM) was -7%, the growth inhibition [10, 17] was 0% and the growth inhibition ([10]; at 50.0 µM) was -14%. For the same compound, the growth inhibition ([10]; at 100.0 µM) was 0%, the growth inhibition ([11]; at 1.2 µM) was -4% and the growth inhibition ([11]; at 3.7 µM) was -6%. The growth inhibition ([11]; at 11.0 µM) was 2%, the growth inhibition ([11]; at 33.0 µM) was -12% and the growth inhibition ([11]; at 100.0 µM) was -12%. For the same compound, the growth inhibition ([12]; at 1.2 µM) was 22%, the growth inhibition ([12]; at 3.7 µM) was 33% and the growth inhibition ([12]; at 11.0 µM) was 32%. The growth inhibition ([12]; at 33.0 µM) was 26%, the growth inhibition ([12]; at 100.0 µM) was 7% and the growth inhibition [14, 16] was 19%. The growth inhibition [14, 17] was 24%, the growth inhibition ([14]; at 50.0 µM) was -63% and the growth inhibition ([15]; at 1.2 µM) was 13%. The growth inhibition ([15]; at 3.7 µM) was 12%, the growth inhibition ([15]; at 11.0 µM) was 21% and the growth inhibition ([15]; at 33.0 µM) was 14%. The growth inhibition ([15]; at 100.0 µM) was -7%.
